# From PubChem
# PNC inhibitor: blocks assembly of the perinucleolar compartment; PC3M PTB-GFP, PNC prevalence imaging, 16 h; stronger effect = lower value; 140,000 tested, 3.1% active; activity change (PNC), negative = inhibition, % at 10 µM;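 active means readout at or below -70, meaning at least 70% loss of cells showing the perinucleolar compartment, a nuclear body marking cancer cells; inconclusive means readout between -30 and a set limit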;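 further: plate controls were DMSO wells for no effect and camptothecin positive control wells for full effect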
#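 Read-out is percentage of cells bearing a perinucleolar compartment, from automated 20x imaging of fixed, Hoechst-stained PC3M PTB-GFP cells. Cells were seeded 4 h, then exposed 16 h to compound (23 nl of library stock) in duplicate plates.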
# ALDH1A1 inh: inhibitors of human aldehyde dehydrogenase 1A1; P00352; AID 1030; Purified ALDH1A1, NADH fluorescence, propionaldehyde substrate; 220,000 tested, 7.3% active; Potency, µM (top dose mostly 75.3 µM), without a hit: top-dose activity, negative = inhibition, usual class: inhibitors;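 further: potency means the concentration at half of the fitted maximal effect; plate controls were no enzyme wells and a reference inhibitor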
# Target sequence (P00352 whole entry, looked up): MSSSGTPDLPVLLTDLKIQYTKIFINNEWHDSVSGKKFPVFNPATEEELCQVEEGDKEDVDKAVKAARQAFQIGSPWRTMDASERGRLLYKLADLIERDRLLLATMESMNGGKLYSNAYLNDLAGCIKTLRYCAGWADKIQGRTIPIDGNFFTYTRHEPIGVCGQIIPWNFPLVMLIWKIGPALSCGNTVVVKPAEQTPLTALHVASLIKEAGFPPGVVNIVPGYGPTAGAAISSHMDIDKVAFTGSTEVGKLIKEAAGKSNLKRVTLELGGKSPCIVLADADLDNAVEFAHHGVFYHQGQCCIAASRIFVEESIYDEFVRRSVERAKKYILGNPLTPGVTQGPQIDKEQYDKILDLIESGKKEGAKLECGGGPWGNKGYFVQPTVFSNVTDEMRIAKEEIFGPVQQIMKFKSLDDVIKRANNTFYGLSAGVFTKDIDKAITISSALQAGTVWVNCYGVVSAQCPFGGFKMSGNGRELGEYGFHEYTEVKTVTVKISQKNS
# HPGD inh: blocks human HPGD enzyme activity; P15428; purified HPGD, NADH fluorescence kinetic, PGE2 substrate; Potency, µM, inactives show top-dose activity change, negative = inhibition, actives largely listed as inhibitors; 150,000 tested, 4.3% active; AID 894; further: potency means the concentration at half of the fitted maximal effect
#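 NADH formation kinetics: reaction with 30 uM PGE2 and 1 mM NAD+ (final), 20 nM enzyme, Tris-HCl pH 8 with Tween 20, after 15 min compound preincubation at room temperature. Fluorescence change, last versus first of five reads.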
# Active calls of the source: *; ? = inconclusive; · = no result given; [ ] = another dose, or the depositor's remark. Hits are enriched below; roughly 11% of the tested compounds scored in any of these assays. Unless noted, the call rests on the fitted dose curve; in most records, active means well fitted inhibition curve with a large enough effect (not every such curve was filed as active); inconclusive means small, poorly fitted or top-dose-only effect, or another doubt; inactive means no such curve, though single readings can be large or run the other way. Unless noted, on the % scale 0 is the no-effect control and ±100 the full control effect.
SMILES,PNC inhibitor,ALDH1A1 inh,HPGD inh
O=C(Nc1ccccc1C(F)(F)F)Nc1cccc2ccccc12,-6,-1%,-23%
COC(=O)N1C2CC3(C)CC(=O)CC1(C)C3c1ccccc12 (stereo not given),·,10%[13.5 µM],-4%
O=C(Nc1ccc(N2CCN(C(=O)c3ccc(Cl)cc3)CC2)cc1)c1ccc(Br)o1,?,-4%,-2%
C=CCSc1n[nH]c(-c2ccc(OC)cc2)n1,36,?,14µM*
CCOc1ccc(CNC23CN4CN(CN(C4)C2)C3)cc1,-11,9%,1%
COc1ccc(NC(=O)C2CCCC2)cn1,·,3%,·
COc1ccc(Oc2ncc3nc(C)c(=O)n(CCC#N)c3n2)cc1,·,?,-21%
COc1ccccc1C(=O)NCCc1c(C)[nH]c2c(C)ccc(F)c12,·,8%,·
COc1cc(OC)c(OC)cc1/C=N/Nc1nc2ccccc2[nH]1,·,9%,·
O=C(NCCCN1CCCCCC1)[C@@H](c1ccccc1)C1CCCCC1,·,4%,3%
CC(=O)Nc1cccc(C(=O)O)n1,·,-6%,·
COc1nc(-c2cnccn2)sc1C,·,-12%,·
CCOc1ccc(S(=O)(=O)N2CCCC2)cc1,28,1%,-11%
O=C(NCCC1=CCCCC1)c1ccc(F)cc1,16,-3%,-22%
O=C(CN1C(=O)C(=O)N(Cc2ccco2)C1=O)NC1CCCCC1,·,-14%,·
CCOC(=O)CCCSc1nc2sc(C)c(C)c2c(=O)[nH]1,22,1%,?
COc1ccc(NC(=O)C2CCCN(S(=O)(=O)c3cccs3)C2)cc1OC (stereo not given),-8,5%,2%
CC(C)OC(=O)CSc1nc2cccnc2n1C1CCCCC1,-15,?,-15%
O=C(CSc1ncn[nH]1)c1ccc2c(c1)OCCO2,?,?,-12%
CC(C)CC(=O)Nc1nnc(SCC(=O)NCc2ccc3c(c2)OCO3)s1,·,2%,·
CC(=O)c1cc(-c2ccccc2)n(CC(=O)N2CCC(N3CCCCC3)CC2)c1C,?,2%,0%
COCC(C)NC(=O)CCS(=O)(=O)c1nc(-c2ccc(OC)cc2)cc(C(F)(F)F)n1 (stereo not given),-88*,-9%,-26%
COc1cccc(C2C(C(=O)Nc3ccccc3)=C(C)N=c3s/c(=C/c4ccc(OCC(=O)O)cc4)c(=O)n32)c1 (stereo not given),-2,-12%,-23%
CCN(CC)S(=O)(=O)c1ccc(OC)c(NC(=O)c2cc([N+](=O)[O-])ccc2Cl)c1,?,?,-12%
O=C(Cn1c(=O)sc2ccccc21)Nc1ccc(S(=O)(=O)N2CCCCC2)cc1,-10,?,-14%
SMILES,PNC inhibitor,ALDH1A1 inh,HPGD inh
COC(=O)Cc1cc(=O)[nH]c(/N=C(\N)Nc2ccc(C(C)C)cc2)n1,·,3%,·
CCCc1cc(=O)n2[nH]c(-c3ccc(Br)cc3)cc2n1,-100*,-1%,-17%
COc1cc(NC(=O)C2CCCO2)c(OC)cc1Cl (stereo not given),?,1%,-3%
CCCNC(=S)Nc1ccc(F)cc1F,·,0%,·
CC1N/C(=C\C(=O)c2ccccc2)N(O)C1(C)C (stereo not given),23,-3%,14µM*
N#CC1(c2ccc(NC(=O)c3ccccc3F)cc2)CCCC1,?,5µM*,-30%
CC(CN1CCCC1)C(=O)NN (stereo not given),·,2%,·
C#CCCCO/N=C1/C[C@@H](O)[C@@H](O)[C@@H]2[C@H]3C(=O)N(c4ccc(F)cc4F)C(=O)[C@@H]3CC[C@@H]12,·,5%[13.5 µM],·
CN(Cc1ccccc1)c1nc(-c2ccc([N+](=O)[O-])cc2)nc2ccccc12,-98*,-7%,-14%
COc1ccc(C(=O)Nc2ccc(S(=O)(=O)Nc3cc(C)nc(C)n3)cc2)cc1OC,·,10µM*,·
Cc1ccc(S(=O)(=O)NCc2ccncc2)c(C)c1C,·,32µM*,·
CCN(CC)Cc1ccccc1Sc1ccccc1,?,7%,-3%
Cc1ccc(CSCC(=O)N/N=C/c2cccc(OC3CSC3)c2)cc1,?,1%,-21%
CCNS(=O)(=O)c1ccc(NC(=O)Nc2ccccc2OC)cc1,·,25%,·
CSc1ccccc1NC(=O)CN(C)Cc1cc(=O)n2ccsc2n1,·,2%,·
O=[N+]([O-])c1ccccc1S(=O)(=O)NCc1ccco1,·,0%,·
O=C(NNc1ccc([N+](=O)[O-])cc1[N+](=O)[O-])C1C2CCCCC21 (stereo not given),?,-4%,-8%
CC(=O)Oc1cccc(N2C(=O)C3C(C2=O)C2C=CC3C23CC3)c1 (stereo not given),-7,20µM*,-14%
CCCOc1ccc(C(=O)CCN2CCCCC2)cc1,-9,0.056µM*,-21%
C/C(=N\S(=O)(=O)c1ccc(C)cc1)N1CCN(S(=O)(=O)c2ccccc2)C1,1,4µM*,-10%
CCc1nc2ccccc2c(NC(=O)CN2CC(C)CC(C)C2)c1C (stereo not given),·,5%,·
Nc1cccc(-c2nnc3n2CCCCC3)c1,·,-10%,·
Cc1cccc(C(=O)n2c(=S)nc3ccccn32)c1,2,10µM*,22µM*
COCCOC(=O)c1c(C)nc(SCC(=O)Nc2ccc(OC)cc2)c(C#N)c1-c1ccco1,-111*,?,-18%
O=[N+]([O-])c1cccc(CSc2ncnc3ccccc23)c1,·,22µM*,·
SMILES,PNC inhibitor,ALDH1A1 inh,HPGD inh
COc1cc(S(=O)(=O)N2CCC(c3nc4ccccc4s3)CC2)ccc1S(=O)(=O)NC1CCCC1,-100*,-5%,-21%
CC(C)c1ccc(C(=O)CSc2ncn[nH]2)cc1,-15,?,32µM*
O=C(c1ccccc1)c1ccccc1C(=O)N1CCN(C(=O)c2ccccc2)CC1,·,6%,·
O=C(NCCN1CCOCC1)c1ccc(N2CCCC2)c([N+](=O)[O-])c1,·,16µM*,·
N#Cc1c(-c2ccco2)nc(SCC(=O)Nc2cccc(Cl)c2)[nH]c1=O,9,?,18µM*
COCCNC(=O)c1ccc(-n2c(=O)c(=O)[nH]c3ccccc32)cc1,·,-1%,-21%
COc1cc(CC(=O)NNC(=O)c2cc(C)oc2C)cc(OC)c1OC,?,2%,0%
